NIH3T3 tox: NIH 3T3 cell cytotoxicity. NIH 3T3 viability, CellTiter-Glo ATP luminescence, 48-72 h. Potency, µM (series often up to 96.7 µM), without a hit: at the top dose activity change, negative = cytotoxicity, most hits filed as inhibitors. 94,000 compounds, 4.3% hits; further: nearly all actives have a fitted effect of over 55% in size
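Luminescent ATP readout (CellTiter-Glo, 10 min RT) after 48 or 72 hr compound exposure of NIH 3T3 cells seeded at 400 cells/well in 1536-well format; quantitative HTS.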
GPT2 inh: blocks human glutamate pyruvate transaminase 2; Q8TD30; Recombinant GPT2, coupled pyruvate oxidase/HRP Amplex Red fluorescence; Potency, µM (doses to about 57.7 µM), for inactives: at the highest dose activity change, negative = inhibition, hits mostly inhibitors; 100,000 compounds, 0.25% hits; further: nearly all actives have a fitted effect of over 60% in size
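Inhibition is scored from Amplex Red fluorescence generated when pyruvate oxidase and HRP act on pyruvate released by GPT2. Reactions contain 10ng/uL enzyme, 250uM a-KG and 2mM L-alanine and run 30 min at room temperature.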
HEK293 tox: kills HEK 293 cells; Potency, µM (top dose mostly 115 µM), for the others: at the highest dose activity change, negative = cytotoxicity, most hits filed as inhibitors; 94,000 compounds, 6.6% hits; HEK 293 viability, ATP luminescence (CellTiter-Glo), 48-72 h; further: nearly all actives have a fitted effect of over 60% in size
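CellTiter-Glo luminescence (cellular ATP) was read after 48 or 72 hr of compound exposure at 37 degree Celsius. Cells were HEK 293 plated at 250 cells/well.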
Luciferase inh: blocks purified firefly luciferase enzyme activity; AID 1347043; purified P. pyralis luciferase, luminescence, biochemical; P08659; 76,000 compounds, 2.5% hits; Potency, µM (titrated, usually from 115 µM), most hits filed as inhibitors; further: nearly all actives have a fitted effect of over 65% in size
Target sequence (P08659 whole entry, looked up): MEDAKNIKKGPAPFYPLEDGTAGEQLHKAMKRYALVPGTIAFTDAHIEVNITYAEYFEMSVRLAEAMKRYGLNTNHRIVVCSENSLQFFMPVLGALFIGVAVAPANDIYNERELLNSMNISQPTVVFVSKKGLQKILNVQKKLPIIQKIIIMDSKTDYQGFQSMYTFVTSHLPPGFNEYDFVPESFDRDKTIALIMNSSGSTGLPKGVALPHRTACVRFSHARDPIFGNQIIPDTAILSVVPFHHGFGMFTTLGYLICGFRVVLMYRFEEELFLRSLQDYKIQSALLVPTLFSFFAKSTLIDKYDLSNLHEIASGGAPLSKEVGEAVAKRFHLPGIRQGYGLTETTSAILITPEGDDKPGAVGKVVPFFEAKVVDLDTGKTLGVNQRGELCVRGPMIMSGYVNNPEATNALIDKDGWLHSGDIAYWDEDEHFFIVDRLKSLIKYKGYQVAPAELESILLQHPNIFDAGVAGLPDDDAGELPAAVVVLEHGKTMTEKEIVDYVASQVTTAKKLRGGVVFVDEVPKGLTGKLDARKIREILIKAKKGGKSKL
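Inhibitors were tested against purified firefly luciferase in a biochemical, low-substrate format (both substrates at 10uM) and luminescence measured with a CCD imager.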
NPR1 antag: antagonists of human natriuretic peptide receptor Npr1; HEK293 hNpr1 GloSensor cGMP, ANP-stimulated luminescence; Potency, µM (series often up to 46.3 µM), inactives show at the top dose activity change, negative = inhibition, actives largely listed as inhibitors; 76,000 compounds, 1.6% hits; calls by dose curve; further: nearly all actives have a fitted effect of over 60% in size
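HEK293 cells stably expressing human Npr1 and cGMP GloSensor pGS-40F, loaded 2 h with 2% GloSensor reagent, given compound 30 min at room temperature. Luminescence read before and 20 min after 0.1 nM hNppA.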
* marks the source's active call; other numbers are inactive results; i = inactive; ? = inconclusive; nt = no result given; [ ] = remark or other dose. Hits are enriched below; roughly 10% of the tested compounds scored in any of these assays. Unless noted, the call rests on the fitted dose curve; in most records, active means well fitted curve in the direction sought with a large enough effect; inconclusive means small, poorly fitted or top-dose-only effect, or another doubt; inactive means no such curve, though single readings can be large; an effect the other way counts as inactive or inconclusive. On the % scale 0 is the no-effect control and ±100 the full control effect; potency means the concentration at half of the fitted maximal effect.

SMILES	NIH3T3 tox	GPT2 inh	HEK293 tox	Luciferase inh	NPR1 antag
c1ccc(CCc2noc(-c3ccc(NCCN4CCCC4)nc3)n2)cc1	?	?	?	?	-25%
O=C(NCCc1ccc(F)cc1)C1CN(c2ccc(F)cc2)C(=O)N1 (configuration not stated)	?	-18%	?	i	1%
O=C1NC(=NC2CCCC2)C2(CCCN(Cc3ccsc3)C2)N1c1cccnc1 (configuration not stated)	28µM*	i	3%	nt	nt
COc1ccc(C2Cn3cnc(-c4nc(-c5cccs5)no4)c3CO2)cc1 (configuration not stated)	?	-11%	?	25µM*	?
Cc1ccc(-c2cc(N3CCCN(C(=O)c4ccco4)CC3)n[nH]2)cc1C	32µM*	i	?	i	-10%
O=C(c1cccs1)N1CCC(Oc2ncccc2C(=O)N2CCCCC2)C1 (configuration not stated)	?	-12%	3%	i	-3%
COc1cccc(Nc2ncc3c(n2)C(C)(C(=O)NCCN2CCOCC2)CC3)c1 (configuration not stated)	?	3%[88.5 µM]	?	i	-3%[70.6 µM]
COc1ccc([C@H]2C[C@@H](O)[C@@H](O)[C@@H]2NC(=O)c2nc3ccccc3s2)cc1	-27%[138 µM]	-3%[88.5 µM]	?	45µM*	-26%[70.6 µM]
COc1ccc(CNC(=O)C2CN(c3ccc(Cl)cc3)C(=O)N2)cc1 (configuration not stated)	-17%	i	i	i	23%
CC1=C[C@@H](CN2CCN(c3cnccn3)CC2)[C@H](C(C)C)C[C@H]1Cc1nnc(-c2ccccc2)o1	?	i	25µM*	i	-30%
O=C(Cn1ccn2nc(-c3ccccc3)c(CO)c2c1=O)Nc1cc(Cl)cc(Cl)c1	-24%	2%	50µM*	i	0%
COc1cccc(-c2cc(C3CCN(C(=O)Nc4cc(Cl)ccc4C)CC3)[nH]n2)c1	?	-2%	45µM*	?	-23%
CCOCC1(C)COc2ccc(C(=O)Nc3ccc(F)c(Cl)c3)cc2N1 (configuration not stated)	32µM*	-24%[88.5 µM]	40µM*	?	?
O=C(c1ccon1)N1CCN(Cc2cnn3cccnc23)CC(O)C1 (configuration not stated)	i	3%	14%	i	12%
CC(C)N1C[C@H](O)C[C@H]1c1nnc2n1CCN(C(=O)c1cccc3nccnc13)CC2	i	i	2%	i	-1%
O[C@@H]1C[C@@H](c2nc(-c3ccc(F)cc3)no2)N(Cc2ccc(F)cc2)C1	?	-2%[88.5 µM]	100µM*	i	-5%[70.6 µM]
C=C1C(=O)O[C@@H]2C[C@]3(C)[C@@H](CCC(C)O)[C@@H]3C[C@H]12 (some centres not stated)	nt	1%	nt	nt	nt
COc1ccc(-n2nc3n(c2=O)CCN(Cc2ccccc2)C3)cc1	8.9µM*	-4%	?	nt	nt
O=C(Nc1ccc(F)cc1)c1cccn2cncc12	-27%[138 µM]	-21%[88.5 µM]	?	45µM*	-1%[70.6 µM]
Cc1noc2c(NCc3ccncc3)cc(-c3ccc(Cl)cc3)nc12	45µM*	-3%[88.5 µM]	?	i	-3%[70.6 µM]
COc1ccc(-c2nc(C)nc3c2CCN(Cc2cccc4ccccc24)CC3)cc1	?	i	40µM*	i	3%
CC(C)(C)c1ccc(-c2cc(C[C@H]3CNCC[C@H]3CC(=O)N3CCC(n4c(=O)[nH]c5ccccc54)CC3)no2)cc1	25µM*	i	22µM*	i	-1%
COc1cccc(-c2cc3c(=O)n(CCNC(=O)COc4cccc(C)c4)ccn3n2)c1	?	-19%	?	22µM*	?
COc1ccc(-c2nn(-c3ccccc3C)cc2CN2CCCN(C)CC2)cc1F	?	-12%	?	i	5%
COc1cccc(Nc2nc(-c3c(C)noc3C)cc3cc(CN(C)C)oc23)c1	45µM*	i	45µM*	i	1%[70.6 µM]
SMILES	NIH3T3 tox	GPT2 inh	HEK293 tox	Luciferase inh	NPR1 antag
O=C1c2cc(N3CCOCC3)nc(-c3cccc(F)c3)c2CN1CC1CC1	?	-14%[88.5 µM]	112µM*	i	-23%[70.6 µM]
COc1ccc(CN2Cc3[nH]cnc3C[C@H]2C(=O)N(C)Cc2ccccc2)c2ccccc12	?	?	40µM*	i	-26%
COc1ccccc1-c1ccc(C(=O)N2C[C@@H](N(C)C)[C@H](C(C)C)C2)cc1	-27%	i[11.5 µM]	?	i	2%
O=C(c1ccccc1F)N1CCCn2cc(-c3ccccc3F)nc21	-12%	i	?	i	-2%
COc1ccccc1-c1[nH]nc2ncc(C(=O)NCc3ccccc3)nc12	-29%[138 µM]	4%[88.5 µM]	?	i	2%[70.6 µM]
COc1ccc(CN2Cc3cc(NC(=O)c4ccc(Cl)cc4)ccc3OC(C)C2=O)c(OC)c1 (configuration not stated)	?	-17%	?	i	5%
COCCNC(=O)[C@H]1C[C@H](Oc2cccnc2)CN1S(=O)(=O)c1ccccc1C	-2%	i	i	i	0%
Cn1ncc2c(C(=O)NCCc3ccc(Cl)cc3)cc(-c3ccc(Cl)cc3)nc21	?	-13%	-18%	nt	nt
O=C(c1ccc(C(F)(F)F)cc1)N1CCC2(CC1)CN[S+](=O)([O-])c1cccnc1O2	-3%	i	-4%	nt	nt
COc1ccc(CC(=O)N2CC(N3C(=O)c4c(c(C)nn4-c4ccccc4)C3C)C2)cc1 (configuration not stated)	?	nt	40µM*	nt	nt
CC(=O)Nc1cccc(OCc2nnc(C(=O)N3CCC[C@@H]3C(c3ccccc3)c3ccccc3)n2-c2ccccc2)c1	?	-5%	?	i	-18%
CO[C@H]1C(=O)N(C2CCN(C(=O)c3cc4ccccc4[nH]3)CC2)[C@H]1c1ccncc1	?	i	-19%	?	-7%
COc1cccc(-c2ccc(CN3CCCC(NC(=O)c4ccccc4C)C3)cc2)c1 (configuration not stated)	40µM*	i	22µM*	nt	nt
COC(=O)[C@@H]1Cc2c([nH]c3ccccc23)[C@H]2C[C@@H](NCCNC(C)=O)C[C@@H](c3ccccc3)N21	79µM*	-3%	?	?	-4%
O=C(CCc1c[nH]c2ccccc12)N1CCC[C@H]1c1nc(-c2ccc(F)cc2)n[nH]1	?	i	40µM*	nt	nt
CCCNC(=O)N1CCC(c2noc(-c3ccccc3)n2)C1 (configuration not stated)	?	-2%	?	i	1%
COc1cccc(CN2CCC3(CC2)Cc2ccccc2CNC3=O)c1	-10%	i	-31%	nt	nt
COCCNC(=O)Cc1ccc(N(Cc2ccccc2)C(=O)c2ccco2)cc1	-4%	i	-1%	i	7%
CC1Oc2ccc(NC(=O)c3c(F)cccc3F)cc2CN(C2CCCc3ccccc32)C1=O (configuration not stated)	?	?	?	i	-16%
CN(Cc1ccc2nonc2c1)C(=O)C1CCN(C(=O)C2CCCC2)CC1	40µM*	i	?	i	0%

From PubChem
